# Rows were chosen to be rich in hits. Some 11% of all compounds tested hit in one or more screens of this group.
# USP28 inh: inhibitors of human USP28 deubiquitinase. purified USP28, Ub-rhodamine cleavage fluorescence, 30 min. Ubiquitin carboxyl-terminal hydrolase 28 (Homo sapiens), Q96RU2. inhibition, % at 25 µM. actives 3% (n = 47,000)
# OTUD3 block: inhibitors of human OTUD3 deubiquitinase. AID 1645858, 2021. inhibition, % at 25 µM. actives 0.7% (n = 47,000). purified OTUD3, Ub-rhodamine fluorescence, 2 h. OTU domain-containing protein 3 (Homo sapiens), Q5T2D3
# USP30 inh: inhibitors of human USP30 deubiquitinase; AID 1645860, 2021; purified USP30, Ub-rhodamine cleavage fluorescence; Ubiquitin carboxyl-terminal hydrolase 30 (Homo sapiens), Q70CQ3; actives 5.3% (n = 47,000); inhibition, % at 25 µM
# USP17 inh: inhibitors of human USP17 deubiquitinase. Ubiquitin carboxyl-terminal hydrolase 17-like protein 5 (Homo sapiens), A8MUK1. purified USP17, Ub-rhodamine cleavage fluorescence, 3 h. inhibition, % at 50 µM. actives 6.5% (n = 47,000). AID 1645855, 2021
# A number is an active result; – = inactive; · = no result shown. No stated cut-off is given here; in the data, active means inhibition above about 30%; inactive means the rest.
SMILES,USP28 inh,OTUD3 block,USP30 inh,USP17 inh
COc1ccccc1/C=C/C(=O)NC(Cc1ccccc1)c1nc2ccccc2[nH]1 (centres undefined),–,–,–,45
COc1ccc(S(=O)(=O)N2CCCCC2)cc1N(C)S(=O)(=O)c1ccc(C)cc1,–,–,–,–
Clc1ccccc1Cn1c(C2CCCO2)nc2ccccc21 (centres undefined),–,–,31,–
O=C(Nc1ccc(S(=O)(=O)NC2=NCCCCC2)cc1)c1ccccc1,–,–,–,–
Clc1ccc(Cn2c(NCc3ccccc3Cl)nc3ccccc32)cc1,–,–,34.2,–
O=C(O)c1ccc(Cn2nnc3ccccc32)cc1,–,–,–,–
Cc1ccccc1NC(=O)c1cc2c(CO)cnc(C)c2oc1=Nc1cccc(F)c1,–,–,–,–
COc1ccc2[nH]cc(S(=O)(=O)c3ccc(C#N)cc3)c(=O)c2c1,–,–,–,31.4
O=C(Cn1cccc1-c1nc(-c2ccccc2)cs1)N1CCOCC1,–,–,–,74
Cn1ncc(-c2nc(-c3ccc(Cl)cc3)cs2)c1NC(=O)NC(=O)c1c(F)cccc1F,·,–,·,53
Cc1ccc(S(=O)(=O)N2CCC(C(=O)OCC(=O)Nc3ccc4c(c3)CCC4)CC2)cc1C,–,–,–,–
O=C(Nc1ccccc1F)c1ccc(N2CCCC2)nn1,–,–,–,–
O=C(Cn1cc(SCc2ccccc2Cl)c2ccccc21)N1CCCC1,–,–,–,32.0
O=C1COc2ccc(C(=O)COC(=O)Cc3ccc(Cl)cc3Cl)cc2N1,–,–,–,–
N#Cc1c(SCCO)nc(N2CCCC2)c2c1CCCC2,61.5,–,–,–
CC(C)c1ccc(NC(=O)c2cc3cc(Cl)ccc3[nH]2)cc1,–,–,–,–
COc1cccc(-c2nc3n(n2)C(c2ccncc2)C(C(N)=O)=C(C)N3)c1 (centres undefined),–,–,30,–
Cc1ccc(C)c(NC(=O)NCCn2cnc3cc(C(=O)N(C)C)ccc32)c1,–,–,–,–
CC1=C(c2ccccc2)S(=O)(=O)N(CC(=O)Nc2cccc(Cl)c2)C1=O,–,–,35,30
Cc1cccc(-n2ccc(=O)c(-c3nc(-c4ccc(Cl)c(F)c4)no3)n2)c1,–,–,39,–
O=[N+]([O-])c1ccc(NCc2ccc(-c3cccs3)s2)nc1,65.0,–,–,–
CC1CCCCN1S(=O)(=O)c1ccc(C(=O)Nc2ccc(S(N)(=O)=O)cc2)cc1 (centres undefined),34.8,–,71.5,55.9
CCCOC(=O)c1cc(NC(=O)c2cccnc2)ccc1N1CCOCC1,–,–,–,–
CCc1nnsc1C(=O)N1CCOC(c2nc(C)cc(=O)[nH]2)C1 (centres undefined),–,–,–,–
CCc1ccc(NC(=O)N2CC[C@@H]3CN(C)S(=O)(=O)[C@@H]3CC2)cc1,–,–,–,–
SMILES,USP28 inh,OTUD3 block,USP30 inh,USP17 inh
COc1cc(CCNC(=O)Cc2cccc(Br)c2)ccc1OCc1ccccc1,–,–,48.5,–
COc1ccc(NS(=O)(=O)c2ccc3oc(SCC(=O)N(C)C4CCS(=O)(=O)C4)nc3c2)cc1 (centres undefined),·,–,·,–
COc1ccc(/C=N/OCc2nc3c4c(ncn3n2)Oc2c(c(C)nn2-c2ccccc2)C4c2ccco2)cc1 (centres undefined),–,–,42,–
COc1ccc2ncc3c(-c4ccc(C)cc4)nn(-c4ccc(F)cc4)c3c2c1,–,–,–,57
Cc1nc(-c2ccccc2)sc1C(=O)CSc1ccc(F)cc1,–,–,32,–
Cn1c(=O)c2c(nc(N3CCN(C(=O)c4ccco4)CC3)n2CCSc2nnnn2-c2ccccc2)n(C)c1=O,–,–,37.5,–
COc1ccccc1NC(=O)C1CCCN(c2cnc3nccnc3c2)C1 (centres undefined),–,–,–,–
Cc1cc(C)c2c(-n3cccc3)c(C(=O)NCCc3ccc(S(N)(=O)=O)cc3)sc2n1,79.7,–,–,–
COc1ccccc1-c1nc(C#N)c(N2CCN(C(=O)c3ccccc3)CC2)o1,–,–,47.0,–
Cc1cc(C)nc(NC(=O)c2csnn2)c1,–,–,–,–
CCOc1ccc2nc(NC(=O)C3CCN(S(=O)(=O)c4ccc5c(c4)CC(C)N5C(C)=O)CC3)sc2c1 (centres undefined),–,–,50,–
COc1ccc(NC(=O)c2cccc(C#N)c2)cc1S(=O)(=O)Nc1ccccc1Cl,–,–,–,–
COc1ccc(CCNC(=O)CCCn2c(=O)c3ccccc3n(Cc3ccccc3F)c2=O)cc1OC,–,–,–,–
O=C(c1ccc(S(=O)(=O)N2CCCCC2)cc1)c1nnc(-c2ccc(Cl)cc2)o1,–,–,30,–
Cc1ccc(Oc2ccccc2NC(=O)CSc2nc(N)nc(N)n2)cc1,–,–,–,42.9
Cc1cc(NS(=O)(=O)c2ccc(NC(=O)COc3ccc(Cl)cc3)cc2)no1,–,–,–,–
CN1C(=O)COc2cc(-c3noc(C(=O)NCc4ccc(F)cc4)n3)ccc21,–,–,76,54
O=c1[nH]c2ccccc2cc1CN(c1ccccc1)S(=O)(=O)c1ccc(Cl)cc1,–,–,–,47.5
Cc1nn(CC(=O)Nc2ccc(Br)c3cccnc23)c(=O)c2ccccc12,–,–,–,65
Cc1cc(OCC(=O)Nc2ccccc2)nc(N2CCCC(C)C2)n1 (centres undefined),–,–,–,31
Cc1cc(=O)n(CC(=O)Nc2ccccc2)c(-c2ccc(F)cc2)n1,–,–,–,–
O=C(/C=C/c1ccc(OCc2ccccc2)cc1)N1CCN(C(c2ccccc2)c2ccccc2)CC1,–,–,–,–
Cc1ccc(C(=O)N2c3ncnn3C(c3ccccc3)CC2c2ccccc2)cc1 (centres undefined),–,–,32.4,–
Cc1ccc2[nH]c(=O)c(CN(Cc3ccco3)S(=O)(=O)c3ccccc3)cc2c1,–,–,–,·
COc1ccc(-c2ocnc2C(=O)NCc2ccc(F)cc2)cc1OC,–,–,–,–
CC1(C)CC[C@]2(C(=O)O)CC[C@]3(C)C(=CCC4[C@@]5(C)CC[C@H](O)[C@@](C)(CO)C5CC[C@]43C)[C@@H]2C1 (some centres undefined),82,81,84,95
Nc1c(C(=O)NCc2ccc3c(c2)OCO3)nnn1Cc1ccc(Br)cc1F,40,–,75,·
Cc1cc(-c2cnc(N3CCCC3)nc2[C@H]2CCCO2)on1,–,–,–,–
COc1cccc(CC(=O)NC2CCN(c3ccc(F)cc3)C2=O)c1 (centres undefined),–,–,–,·
COc1ccc(N(CC(=O)Nc2cccc(F)c2)S(=O)(=O)c2ccc(OC)c(OC)c2)cc1,–,–,51,36

# Source: PubChem (Buhrlage Lab, Dana-Farber Cancer Institute and Novartis Institutes for BioMedical Research (Cambridge, Mass))
